# Measurements as given in PubChem BioAssay (EPA / NIEHS).
# Several values for one entry are separate records, joined by “and”; a condition that tells them apart may be missing. Identical values can stand only once. A structure can be active in one record and inactive in another. Activity calls are given as the source filed them. How the source made its calls: active means hit-call score of the fitted dose curve at least 0.9, where 1 is the maximum; inactive means score below 0.9.
# Experiment: ATG_MRE_CIS: Attagene CIS-FACTORIAL HepG2 Assay for human Metal Responsive Element (MRE) (AID 2282954)
# Details: HepG2 MRE cis-reporter transcription, Attagene multiplex; actives raise or lower the signal
# Procedure: ATG_CIS is a cell-based, multiplexed-readout assay that uses HepG2, a human liver cell line, with measurements taken at 24 hours after chemical dosing in a 24-well plate.ATG_MRE_CIS is one of 52 assay component(s) measured or calculated from the ATG_CIS assay. It is designed to make measurements of mRNA induction, a form of inducible reporter, as detected with fluorescence intensity signals by Reverse transcription polymerase chain reaction (RT-PCR) and Capillary electrophoresis technology.Data from the assay component ATG_MRE_CIS was analyzed into 1 assay endpoint. This assay endpoint, ATG_MRE_CIS, was analyzed with bidirectional fitting relative to DMSO as the negative control and baseline of activity. Using a type of inducible reporter, measures of mRNA for gain or loss-of-signal activity can be used to understand the reporter gene at the transcription factor-level as they relate to the gene MTF1. Furthermore, this assay endpoint can be referred to as a primary readout, because this assay has produced multiple assay endpoints where this one serves a reporter gene function. To generalize the intended target to other relatable targets, this assay endpoint is annotated to the dna binding intended target family, where the subfamily is zinc finger.
# Human liver HepG2 cells are transiently transfected with multiple reporter transcription units (MRTUs) in 6-well plates using FuGene 6 reagent (Roche; 3 ml FuGene/1 mg DNA). The MRTU constructs are regulated by a cis-regulating element (promoter). […] A major difference between the CIS and TRANS system is that in CIS activities of endogenous TFs are measured, whereas the TRANS assay evaluates changes in activities of exogenous, chimeric NR-Gal4 proteins. […] At the end of 24 hour incubation, total RNA was isolated using TriZol reagent (Invitrogen). The isolated RNA is then reverse-transcribed using oligo(dT) primer and Mo-MLV reverse transcriptase (Invitrogen) with DNAse I (Ambion) treatment for 30 min. The one-tenth of the produced cDNA was amplified by PCR using Taq DNA polymerase (Invitrogen) and two reporter sequence-specific primers. The PCR products were fluorescently labeled by primer extension with 6-arboxyfluorescein (6-FAM) 5'-labeled reporter sequence-specific primer (2 min at 95 C, 20 s at 68 C and 10 min at 72 C) and these products were digested with 5U of HpaI (New England Biolabs) for 2h at 37 C. The fragments were purified using Qiaquick PCR columns (Qiagen), analyzed on an ABI 3130xL genetic analyzer (Applied Biosystems) with peak positions identified by using a set of X-rhodamine (ROX)-labeled MapMarker1000 molecular weight standards (BioVentures). The raw capillary electrophoresis data was processed using Attagraph software (Attagene).
SMILES,outcome,AC50
O=[N+]([O-])/N=C1\NCCN1Cc1ccc(Cl)nc1,inactive,
C[C@H]1[C@H](c2ccc(Cl)cc2)SC(=O)N1C(=O)NC1CCCCC1,,38.3 µM (active)
Cc1cc(C)nc(NC(=O)NS(=O)(=O)c2ccccc2C(=O)OC2COC2)n1,,80.5 µM (active)
CC(C)(C)C(O)C(Oc1ccc(Cl)cc1)n1cncn1 (stereo not given),inactive,7.83 µM (active)
Clc1ccccc1-c1nnc(-c2ccccc2Cl)nn1,inactive,
CNC(=O)/C=C(\C)OP(=O)(OC)OC,inactive,
CNC(=O)Oc1cccc(N=CN(C)C)c1,,72.1 µM (active)
O=C(Nc1ccccc1)Nc1cnns1,,50 µM (active)
CCOC1Oc2ccc(OS(C)(=O)=O)cc2C1(C)C (stereo not given),,50 µM (active)
CCc1ccc(C(=O)NN(C(=O)c2cc(C)cc(C)c2)C(C)(C)C)cc1,,18.2 µM (active)
CCC(C)Nc1c([N+](=O)[O-])cc(C(C)(C)C)cc1[N+](=O)[O-] (stereo not given),,31.6 µM (active)
CCCN(CCOc1c(Cl)cc(Cl)cc1Cl)C(=O)n1ccnc1,inactive,18.6 µM (active)
COP(=S)(OC)Oc1ccc([N+](=O)[O-])cc1,inactive,
Oc1cc(Cl)ccc1Oc1ccc(Cl)cc1Cl,inactive,15.3 µM (active) [middle of 6 runs]
Oc1ccc(Cl)cc1Cc1ccccc1,inactive,16 µM (active)
CCC(C)(C)C(=O)OC1=C(c2ccc(Cl)cc2Cl)C(=O)OC12CCCCC2,inactive,
O=C(NC(=O)c1c(F)cccc1F)Nc1ccc(OC(F)(F)C(F)OC(F)(F)F)c(Cl)c1 (stereo not given),inactive,
N#Cc1c(Cl)c(Cl)c(Cl)c(C#N)c1Cl,inactive,

SMILES,outcome,AC50
CCOCN(C(=O)CCl)c1c(C)cccc1CC,inactive,
COP(=O)(OC)OC=C(Cl)Cl,,36.7 µM (active)
ClC1C(Cl)C(Cl)C(Cl)C(Cl)C1Cl (stereo not given),inactive,17.1 µM (active) and 100 µM (active) and 33.7 µM (active)
CC[C@H](C)[C@H]1O[C@]2(C=C[C@@H]1C)C[C@@H]1C[C@@H](C/C=C(\C)[C@@H](O[C@H]3C[C@H](OC)[C@@H](O[C@H]4C[C@H](OC)[C@@H](O)[C@H](C)O4)[C@H](C)O3)[C@@H](C)/C=C/C=C3\CO[C@@H]4[C@H](O)C(C)=C[C@@H](C(=O)O1)[C@]34O)O2 (tested in a mixture with another compound),inactive,
CNC(=O)CSP(=S)(OC)OC,inactive,
N#CN,inactive,
COC(=O)c1ccccc1S(=O)(=O)NC(=O)Nc1nc(C)nc(OC)n1,inactive,
OCCOc1ccccc1,inactive,
O=C(O)CCCOc1ccc(Cl)cc1Cl,inactive,
O=S1OCC2C(CO1)C1(Cl)C(Cl)=C(Cl)C2(Cl)C1(Cl)Cl (stereo not given),inactive,
CC(C)OC(=O)Nc1cccc(Cl)c1,,50 µM (active)
COc1cc(OC)nc(NC(=O)NS(=O)(=O)c2cc(NC=O)ccc2C(=O)N(C)C)n1,inactive,
O=C(O)C(F)(F)C(F)(F)C(F)(F)C(F)(F)C(F)(F)C(F)(F)C(F)(F)F,inactive,
CCOc1nc(NC)nc(NC(=O)NS(=O)(=O)c2ccccc2C(=O)OC)n1,inactive,
COP(=S)(OC)Oc1ccc(SC)c(C)c1,inactive,
CCN(CC)C(=O)SCc1ccc(Cl)cc1,,65.9 µM (active)
COc1nn(CSP(=S)(OC)OC)c(=O)s1,inactive,
